Bioassay records deposited in PubChem by The Scripps Research Institute Molecular Screening Center.
PAFAH2 inh: PAFAH2 enzyme inhibitors, primary screen, biochemical, fluorescence polarization, human | Platelet-activating factor acetylhydrolase 2, cytoplasmic (Homo sapiens), Q99487 | recombinant PAFAH2, FP-rhodamine activity probe | inhibition, % at 3.39 µM | actives 0.99% (n = 340,000) | AID 492956, 2010;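 active = inhibition above the mean over all tested compounds plus 3 SD, cut at about 30% in these data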;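 also: inhibitors block probe labeling of enzyme so polarization drops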
PAFAH1B3 FP inh: PAFAH1B3 enzyme inhibitors, primary screen, biochemical, fluorescence polarization, human. Platelet-activating factor acetylhydrolase IB subunit alpha1 (Homo sapiens), Q15102. recombinant PAFAH1B3, FP-rhodamine probe. inhibition, % at 3.39 µM. actives 0.28% (n = 340,000);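 active = inhibition above the screen-wide average of all tested compounds plus 3 SD, cut at about 25% in these data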
Target sequence (Q15102 whole entry, looked up): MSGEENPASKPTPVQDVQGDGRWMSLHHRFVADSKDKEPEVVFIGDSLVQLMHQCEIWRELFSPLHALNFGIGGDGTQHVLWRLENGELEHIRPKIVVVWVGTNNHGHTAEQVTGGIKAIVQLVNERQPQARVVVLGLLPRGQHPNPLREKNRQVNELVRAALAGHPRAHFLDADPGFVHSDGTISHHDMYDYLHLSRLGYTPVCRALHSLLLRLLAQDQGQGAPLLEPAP
PME-1 primary: PME-1 inhibitors via competitive probe labeling, primary screen, biochemical, fluorescence polarization, FP-Rh probe, HTS | Protein phosphatase methylesterase 1 (Homo sapiens), Q9Y570 | AID 2130, 2009 | inhibition, % at 5.9 µM | recombinant PME-1 | actives 0.53% (n = 320,000);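 active = inhibition above the campaign mean of all compounds plus 3 SD, cut at about 26% in these data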;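 also: competitive labeling of PME-1 active site by serine hydrolase directed probe; inhibitors block probe labeling so polarization falls and inhibition rises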
PAFAH1B2 inh: PAFAH1B2 enzyme inhibitors, primary screen, biochemical, fluorescence polarization, human; inhibition, % at 3.39 µM; actives 1.2% (n = 340,000); recombinant PAFAH1B2, FP-rhodamine activity probe; Platelet-activating factor acetylhydrolase IB subunit alpha2 (Homo sapiens), P68402;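 active = inhibition above the mean of all tested compounds plus 3 SD, cut at about 24% in these data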
Target sequence (P68402 whole entry, looked up): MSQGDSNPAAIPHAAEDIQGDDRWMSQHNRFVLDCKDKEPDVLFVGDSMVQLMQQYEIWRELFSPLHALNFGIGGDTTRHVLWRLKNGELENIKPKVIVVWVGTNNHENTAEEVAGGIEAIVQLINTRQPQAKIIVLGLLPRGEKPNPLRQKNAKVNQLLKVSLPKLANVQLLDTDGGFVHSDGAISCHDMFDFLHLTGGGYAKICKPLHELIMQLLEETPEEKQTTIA
pPAFAH FP inh: pPAFAH enzyme inhibitors, primary screen, biochemical, fluorescence polarization, human; Platelet-activating factor acetylhydrolase (Homo sapiens), Q13093; recombinant pPAFAH, FP-rhodamine probe fluorescence polarization; inhibition, % at 3.39 µM; actives 1.5% (n = 330,000); AID 463082, 2010;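 active = inhibition above the mean inhibition across the screen plus 3 SD, cut at about 25% in these data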;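 also: inhibitors block binding of the rhodamine activity-based probe so polarization drops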
Fam108B inh: mouse Fam108B serine hydrolase inhibitors, primary screen, counter-screen for RBBP9 inhibitor project, biochemical, fluorescence polarization; recombinant Fam108B, FP-Rh probe fluorescence polarization; inhibition, % at 9.51 µM; actives 0.33% (n = 300,000);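 active = inhibition above the screen mean inhibition plus 3 SD, computed separately per campaign, cut at about 18% in these data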;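 also: inhibitors lower polarization as less probe binds the enzyme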
Fam108b confirm: mouse Fam108b serine hydrolase inhibitors, confirmation, counter-screen for RBBP9 inhibitor project, biochemical, fluorescence polarization, triplicate | recombinant Fam108b, FP-Rh probe fluorescence polarization | shares compounds with Fam108B inh | AID 1978, 2009 | actives 44% (n = 930) | inhibition, % at 9.51 µM;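 active = inhibition above a limit from the primary screen, the mean over all compounds plus 3 SD, cut at about 19% in these data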;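 also: inhibitors free the probe so polarization falls as inhibition rises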
Fam108b ABPP HTS: inhibition of mouse Fam108b by HTS hits, late-stage follow-up, biochemical, gel-based ABPP, soluble recombinant form; shares compounds with Fam108B inh; fluorophosphonate probe; inhibition, % at 20 µM; actives 44% (n = 260); AID 588649, 2011; in the data active = inhibition above about 40%
pPAFAH confirm: pPAFAH (PLA2G7) enzyme inhibitors, confirmation, biochemical, fluorescence polarization, human; shares compounds with pPAFAH FP inh; recombinant pPAFAH, FP-Rh probe fluorescence polarization; inhibition, % at 3.39 µM; actives 72% (n = 2,300); AID 463230, 2010;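 active = mean inhibition of the triplicate above the hit cutoff set for the earlier primary screen, cut at about 25% in these data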
Each line names hits and unclear results; the compound was inactive in the other large screens (follow-up assays come after a bar, where shown). Hits are enriched below; roughly 2.8% of the tested compounds scored in any of these assays.

NS(=O)(=O)c1ccc(NC(=O)COC(=O)C23CC4CC(CC(C4)C2)C3)cc1	none
O=C(COC(=O)CC1CC2CCC1C2)Nc1c(F)cccc1F (centres undefined)	none
N#CCCN(CCC#N)C(=O)C1c2ccccc2Oc2ccccc21	PME-1 primary 84, pPAFAH FP inh 65, Fam108B inh 67 | Fam108b confirm inactive | pPAFAH confirm inactive
Cc1ccc(C(=O)NNC(=O)c2ccc3ccccc3c2O)cc1	none
Cc1ccc(-c2nc(C)sc2CC(=O)OCC(=O)Nc2cccc([N+](=O)[O-])c2)cc1	none
CN(C)S(=O)(=O)c1ccc(N2CCCC2)c(C(=O)OCC(=O)N2CCN(c3ccccc3)CC2)c1	none
C[C@H](CO)N1C[C@H](C)[C@@H](CN(C)C(=O)Nc2ccc(C(F)(F)F)cc2)Oc2ccc(NS(=O)(=O)c3ccccc3)cc2C1=O	pPAFAH FP inh 76.4 (no result: PME-1 primary, Fam108B inh) | pPAFAH confirm 68.4
CCOC(=O)C1CCN(C(=O)C2CCCN(c3ncnc4c3nc3n4CCCCC3)C2)CC1 (centres undefined)	none
Cc1cc(C)n2nc(C(=O)OCC(=O)c3ccc(F)cc3)nc2n1	none
CN(C(=O)COC(=O)c1ccc2c(c1)OCO2)c1c(N)n(Cc2ccccc2)c(=O)[nH]c1=O	none
Cc1ccc(NC(=O)c2ccc(Nc3c([N+](=O)[O-])cc([N+](=O)[O-])cc3[N+](=O)[O-])cc2)cc1	PAFAH1B3 FP inh 27, PME-1 primary 36, pPAFAH FP inh 52, Fam108B inh 22 | Fam108b confirm inactive | pPAFAH confirm 51
Cc1cc(C(=O)N/N=C/c2ccc([N+](=O)[O-])o2)c(C)o1	pPAFAH FP inh 41.6 | pPAFAH confirm inactive
Cc1ccc(N2CC(C(=O)Nc3nnc(SCc4ccccn4)s3)CC2=O)cc1 (centres undefined)	none
CCC1NC(=O)c2ccccc2N1c1cccc(Cl)c1 (centres undefined)	none
Cc1c(Br)c(=O)oc2c(Br)c(O)c(O)cc12	PAFAH2 inh 83, PAFAH1B3 FP inh 47, PAFAH1B2 inh 51, pPAFAH FP inh 63, Fam108B inh 25 | Fam108b confirm 21 | pPAFAH confirm 81
COc1cccc2c1C(=O)c1c(O)c3c(c(O)c1C2=O)C[C@@](O)(C(=O)CO)C[C@@H]3O[C@H]1C[C@H](N)[C@H](O)[C@H](C)O1	PAFAH2 inh 46, PME-1 primary 48, PAFAH1B2 inh 41, pPAFAH FP inh 58, Fam108B inh 32 | Fam108b confirm 34 | Fam108b ABPP HTS 65 | pPAFAH confirm 45
CC1=CN2C(=N)/C(=C/c3ccc([N+](=O)[O-])o3)C(=O)N=C2S1	PME-1 primary 33, pPAFAH FP inh 44, Fam108B inh 19 | Fam108b confirm inactive | pPAFAH confirm 30
CCCOc1ccc(C(C)=O)cc1CSc1nc(O)cc(=O)[nH]1	pPAFAH FP inh 34.7 | pPAFAH confirm inactive
O=C(O)COc1ccccc1/C=N/Nc1ccc(S(=O)(=O)Nc2ccc(Cl)cc2)cc1[N+](=O)[O-]	PME-1 primary 50, PAFAH1B2 inh 47, pPAFAH FP inh 65, Fam108B inh 18 | Fam108b confirm 24 | pPAFAH confirm 68
